C diff growth – blocks growth of Clostridium difficile. Clostridium difficile clinical isolate growth, OD600, 24 h; hits give low values. growth activity, negative = inhibition, % at 16 µg/mL (by protocol). 86,000 compounds, 0.25% hits;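 active means mean growth activity at or below -80% and every replicate also at or below -80%; inconclusive means mean at or below -80% but some replicate above -80%; inactive means mean growth activity above -80%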
Pf Dd2 growth – inhibitors of Plasmodium falciparum Dd2 growth. activity change, % at 10 µM. 94,000 compounds, 2.3% hits. P. falciparum Dd2 growth, SYBR Green, 72 h; hits give low values; in the data active means activity change below about -80%; inconclusive means no clear call, values can overlap the other calls
Each line names hits and unclear results; the compound was inactive in the other large screens. This is a sample that favours compounds with a hit; in the whole collection about 2.3% have one here.

COc1ccc(S(=O)(=O)N2CC[C@@H]3[C@H]2c2cc(C#Cc4ccccc4OC)ccc2N[C@@H]3CO)cc1	Pf Dd2 growth -83
C[C@H]1CN([C@@H](C)CO)C(=O)c2c(c3ccccc3n2C)-c2ccccc2CO[C@@H]1CN(C)S(=O)(=O)c1ccc(C#N)cc1	none (no result: C diff growth)
CN1CCN(C(=O)c2cc3c(c(-c4cccc(-c5ccc(C#N)cc5)c4)n2)[C@@H](CCO)N([S@](=O)C(C)(C)C)C3)CC1	none (no result: C diff growth)
C[C@@H]1CCCCO[C@H](CN(C)Cc2ccc(Cl)c(Cl)c2)[C@H](C)CN([C@@H](C)CO)C(=O)c2cc(NC(=O)Nc3ccc(F)cc3)ccc2O1	Pf Dd2 growth -85 (no result: C diff growth)
COc1ccc2c3c([nH]c2c1)[C@@H](CO)N(Cc1ccccc1F)CC31CN(C)C1	none
CCCN1C[C@H](C)[C@H](OC)CN(C)C(=O)c2cc(NC(=O)c3ccccc3)ccc2OC[C@@H]1C	none
Cc1ccc(S(=O)(=O)N(C)C[C@H]2OCc3ccccc3-c3c(n(C)c4ccccc34)C(=O)N([C@@H](C)CO)C[C@H]2C)cc1	Pf Dd2 growth -86 (no result: C diff growth)
N#C[C@H]1[C@@H](c2ccccc2/C=C/c2ccccc2)[C@@H](CO)N1C(=O)Nc1ccccc1	none
CCCNC(=O)C[C@H]1CC[C@H]2[C@H](COc3ccc(NC(=O)c4ccc(OC)cc4)cc3C(=O)N2C)O1	none
CO[C@H]1CN(C)C(=O)c2ccc(NC(=O)c3ccccc3F)cc2OC[C@@H](C)N(C(C)=O)C[C@H]1C	none (no result: C diff growth)
Cc1ccc(-c2ccc3c(c2)O[C@H](CN(C)Cc2cccnc2)[C@@H](C)CN([C@@H](C)CO)S3(=O)=O)cc1	Pf Dd2 growth -83
C[C@H](CO)N1C[C@H](C)[C@@H](CN(C)C(=O)Nc2cccc3ccccc23)OCCCC[C@H](C)Oc2ccc(NC(=O)Cc3ccccc3)cc2C1=O	Pf Dd2 growth inconclusive
CCNC(=O)C[C@@H]1CC[C@H]2[C@@H](COC[C@H](O)CN2C(=O)Nc2ccc(Cl)c(Cl)c2)O1	none (no result: C diff growth)
CCCNC(=O)N1C[C@H]2[C@@H](c3ccccc31)[C@H](CO)N2Cc1ccc2c(c1)OCO2	none
CCc1nc(N2[C@H](C#N)[C@@H](c3ccccc3-c3ccccc3C)[C@@H]2CO)sc1C	none
CN1CCN(C(=O)C[C@H]2C[C@@H]3c4cc(NC(=O)Nc5ccc(C(F)(F)F)cc5)ccc4O[C@@H]3[C@@H](CO)O2)CC1	Pf Dd2 growth -85
O=C(C[C@H]1CC[C@@H]2[C@H](COC[C@@H](O)CN2C(=O)Nc2cc(Cl)cc(Cl)c2)O1)N1CCOCC1	none (no result: Pf Dd2 growth)
C[C@H](CO)N1C[C@H](C)[C@H](CN(C)C(=O)Nc2cccc3ccccc23)OCCCC[C@H](C)Oc2ccc(NC(=O)c3ccccc3)cc2C1=O	none
COc1ccc(-c2cnc3c(c2)C(=O)N([C@@H](C)CO)C[C@H](C)[C@H](CN(C)S(=O)(=O)c2ccc(OC)cc2)O3)cc1	Pf Dd2 growth -83 (no result: C diff growth)
C[C@@H]1CCCCO[C@H](CN(C)C(=O)Nc2ccccc2)[C@@H](C)CN([C@@H](C)CO)C(=O)c2cc(NS(=O)(=O)c3ccc(Cl)cc3)ccc2O1	Pf Dd2 growth -89
C[C@@H]1CN([C@@H](C)CO)S(=O)(=O)c2ccc(-c3ccncc3)cc2O[C@@H]1CN(C)Cc1cccnc1	none
C[C@@H]1CN([C@H](C)CO)C(=O)c2cc(C#C[C@@H](C)O)cnc2O[C@@H]1CN(C)CC1CCOCC1	none
OC[C@@H]1CC[C@@H]2O[C@H](CCc3ccc(-c4ccc(F)cc4)cc3)[C@H](n3cc(C4CC4)nn3)C[C@@H]2O1	none
C[C@@H]1CN([C@@H](C)CO)C(=O)c2c(c3ccccc3n2C)-c2ccccc2CO[C@H]1CN(C)S(=O)(=O)c1ccc(C(F)(F)F)cc1	Pf Dd2 growth -89
COc1ccc(-c2ccccc2[C@H]2[C@@H](C#N)N(C(=O)NC3CCCC3)[C@H]2CO)cc1	Pf Dd2 growth -94
CC=Cc1ccc2n(c1=O)C[C@@H]1[C@@H](CO)[C@H](C(=O)NCC3CC3)[C@H]2N1Cc1ccccc1F (mixture of isomers)	none
C[C@@H]1CCCCO[C@@H](CN(C)Cc2ccc(Cl)c(Cl)c2)[C@@H](C)CN([C@@H](C)CO)C(=O)c2cc(NC(=O)CCC(F)(F)F)ccc2O1	none
Cc1noc(C)c1S(=O)(=O)Nc1ccc2c(c1)CC(=O)N([C@@H](C)CO)C[C@@H](C)[C@H](CN(C)C(=O)NC(C)C)O2	none
COc1cccc(C#Cc2ccc([C@@H]3[C@@H](CO)N(C(=O)C4CCCC4)[C@H]3C#N)cc2)c1	Pf Dd2 growth -83
C[C@H]1CN([C@@H](C)CO)C(=O)c2cc(C#CC3(O)CCCC3)cnc2O[C@@H]1CN(C)S(=O)(=O)c1cccc(F)c1	none
COc1ccc2c3c([nH]c2c1)[C@@H](CO)NCC31CN(C(=O)c2ccccc2)C1	none
C[C@H]1CN([C@@H](C)CO)C(=O)c2cccc(NS(=O)(=O)c3ccccc3)c2O[C@@H]1CN(C)Cc1ccc(C(=O)Nc2ccccc2N)cc1	none
C[C@H](CO)N1C[C@H](C)[C@H](CN(C)S(=O)(=O)c2ccc(C#N)cc2)OCc2ccccc2-c2c(n(C)c3ccccc23)C1=O	Pf Dd2 growth -88 (no result: C diff growth)
O=C(Cc1ccncc1)N1CC[C@@H]2[C@@H](CO)Nc3ccc(-c4cccc(F)c4)cc3[C@@H]21	Pf Dd2 growth -92
C[C@@H]1CCCCO[C@@H](CN(C)Cc2ccc(C(=O)O)cc2)[C@H](C)CN([C@H](C)CO)C(=O)c2cc(NC(=O)CCCN(C)C)ccc2O1	none
C[C@@H]1CCCCO[C@@H](CN(C)C(=O)Nc2ccc(C(F)(F)F)cc2)[C@H](C)CN([C@@H](C)CO)C(=O)c2cc(NC(=O)Cc3ccccc3)ccc2O1	none
C[C@H](CO)N1C[C@H](C)[C@@H](CN(C)C(=O)Nc2ccc(C(F)(F)F)cc2)OCCCC[C@H](C)Oc2ccc(NC(=O)Cc3ccccc3)cc2C1=O	Pf Dd2 growth -85
COc1ccc(-c2ccc([C@H]3[C@H](C#N)N(C(=O)c4cccnc4)[C@H]3CO)cc2)cc1	Pf Dd2 growth -91
C[C@@H]1CN([C@H](C)CO)C(=O)Cc2cc(NC(=O)CCCCCC(=O)Nc3ccccc3N)ccc2O[C@H]1CN(C)Cc1ccccc1	none
OC[C@H]1CC[C@@H]2O[C@H](CCc3ccc(-c4ccc(F)cc4)cc3)[C@H](n3cc(C4CC4)nn3)C[C@@H]2O1	Pf Dd2 growth -81.6
C[C@@H]1CN([C@@H](C)CO)C(=O)c2cc(/C=C/c3ccccc3)cnc2O[C@H]1CN(C)C(=O)c1ccccc1	none
C[C@@H]1CN([C@@H](C)CO)C(=O)c2c(c3ccccc3n2C)-c2ccccc2CO[C@H]1CN(C)Cc1ccc(F)cc1	none
C[C@@H]1CN([C@@H](C)CO)C(=O)c2cc(NC(=O)CCN3CCOCC3)ccc2O[C@@H]1CN(C)C(=O)Nc1ccc(C(F)(F)F)cc1	none
Cc1noc(C)c1S(=O)(=O)N(C)C[C@@H]1OCCCC[C@H](C)Oc2ccc(NC(=O)Nc3cccc4ccccc34)cc2C(=O)N([C@H](C)CO)C[C@@H]1C	none
COc1ccc(NC(=O)N(C)C[C@H]2OCCCC[C@@H](C)Oc3ccc(NC(=O)c4ccccc4)cc3C(=O)N([C@@H](C)CO)C[C@H]2C)cc1	none
CCNC(=O)C[C@@H]1C=C[C@H](NC(=O)C2CC2)[C@@H](CO)O1	none

Screening results from PubChem.
